The term inhibition denotes the relative decrease from the control value, in per cent.

Our source for the inhibition values is ChEMBL document CHEMBL3433997, “St. Jude Leishmania screening dataset” (2016).

What all share (assay type): functional
For test [1], the target named is Solute carrier family 2, facilitated glucose transporter member 1 (Homo sapiens) (UniProt P11166). Briefly: ST_JUDE_LEISH: Cytotoxicity at 2uM final concentration against transgenic Leishmania Mexicana promastigotes LmGLUT1 that are glucose transport deficient and complemented with the human glucose transporter GLUT1. Activity is measured by DNA content using SYBR green in vitro.

The target of test [2] is Hexose transporter 1 (Plasmodium falciparum) (UniProt O97467). The experiment in a line: ST_JUDE_LEISH: Cytotoxicity at 2uM final concentration against transgenic Leishmania Mexicana promastigotes LmPfHT that are glucose transport deficient and complemented with the Plasmodium falciparum hexose transporter. Activity is measured by DNA content using SYBR green in vitro.
For test [3], the target named is Glucose transporter (Leishmania mexicana) (UniProt O61059). Briefly: ST_JUDE_LEISH: Cytotoxicity at 2uM final concentration against transgenic Leishmania Mexicana promastigotes LmGT2 that are glucose transport deficient and complemented with the L. Mexicana glucose transporter 2. Activity is measured by DNA content using SYBR green in vitro.

Solute carrier family 2, facilitated glucose transporter member 1 (Homo sapiens), sequence (P11166 whole entry): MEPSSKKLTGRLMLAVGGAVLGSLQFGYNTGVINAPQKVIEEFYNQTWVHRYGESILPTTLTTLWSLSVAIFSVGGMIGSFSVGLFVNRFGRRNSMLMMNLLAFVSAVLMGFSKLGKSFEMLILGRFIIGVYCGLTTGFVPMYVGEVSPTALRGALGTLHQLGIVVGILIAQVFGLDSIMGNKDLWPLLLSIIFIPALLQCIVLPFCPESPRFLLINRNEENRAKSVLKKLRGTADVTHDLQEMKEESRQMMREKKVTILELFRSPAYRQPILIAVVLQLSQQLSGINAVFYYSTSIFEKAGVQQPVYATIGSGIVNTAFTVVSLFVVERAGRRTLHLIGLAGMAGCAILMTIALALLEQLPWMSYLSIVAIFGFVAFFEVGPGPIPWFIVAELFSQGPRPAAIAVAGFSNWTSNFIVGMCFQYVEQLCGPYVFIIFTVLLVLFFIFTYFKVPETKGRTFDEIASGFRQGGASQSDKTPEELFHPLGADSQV

Turning to `N#Cc1cccc(NC(=O)Nc2ccc3c(c2)CN(Cc2c[nH]c4ncccc24)C3)c1`, the inhibition in test [1] came out at 6.66%; in test [2], 7.47%; in test [3], 3.37%.
Taken in the same sequence, the figures for `CCCOc1cc(Cc2cnc(N)nc2N)cc(OC)c1OC` were -1.05%, -1.9% and -0.03%.
Taken in the same sequence, the figures for `CN(C)C(CNC(=O)c1cc(-c2ccncc2)c(-c2ccc(NC(=O)Nc3ccccc3)cc2)o1)c1ccccc1` (centres undefined) were -0.56%, -0.15% and -0.82%.
Consider `COc1ccc(C2C(C(=O)Nc3ccc(C)c(F)c3)c3cc(OC)c(OC)cc3C(=O)N2C)cc1` (centres undefined), for which the inhibition in test [1] is 2.11%; in test [2], 3.41%; in test [3], 3.34%.
Consider `Cc1csc(-c2nc(NCc3cccnc3)ncc2-c2ccsc2)n1`, for which the inhibition in test [1] was 2.02%; in test [2], 2.53%; in test [3], 3.04%.
Consider `Fc1cccc(COc2ccc(Nc3ncnc4sc(C#CCNC5CCCC5)cc34)cc2Cl)c1`, for which the inhibition in test [1] amounted to 2.71%; in test [2], 2.09%; in test [3], 2.47%.
On to `CC(C)CCCC(C)(C)NC[C@@H](O)[C@H](Cc1ccccc1)NC(=O)c1cc(NC(C)C)cc(N2CCCCS2(=O)=O)c1F`, for which the inhibition in test [1] stood at 7.51%; in test [2], 5.83%; in test [3], 7.87%.
Taken in the same sequence, the figures for `OC1(c2ccc(Br)cc2)CCN(C2CCN(Cc3ccccc3)CC2)CC1` were 5.8%, 6.01% and 3.71%.
Regarding `COc1cc(NC(=O)C(c2ccc(Cl)cc2)C(C)C)cc(OC)c1OC` (centres undefined), the inhibition in test [1] came out at 2.52%; in test [2], 1.79%; in test [3], 5.89%.
For `FC(F)(F)c1cccc(CCNc2nccc(NCc3ccccc3Cl)n2)c1`, the inhibition in test [1] was 5.73%; in test [2], 4.26%; in test [3] it was 0.1%.
On to `OC(CNCc1ccco1)Cn1c2ccc(Br)cc2c2cc(Br)ccc21` (centres undefined), for which the inhibition in test [1] was determined as 5.15%; in test [2], 3.41%; in test [3], 2.56%.
For the compound `CC(=O)c1cc(N2CCCC2)ccc1N`, the inhibition in test [1] amounted to 2.5%; in test [2] it was 2.6%; in test [3] it was 2.09%.
In the same order, the values of `CC(C)c1sc(-c2ccc(C(C)(C)C)cc2)nc1C(=O)NCCCN1CCCC1=O` are 1.02%, 1.22% and 1.9%.
In the case of `Cc1ccc2c(c1)C1(CC(=O)N(CCc3scnc3C)C1=O)C(=O)N2Cc1ccccc1` (centres undefined), the inhibition in test [1] is 2.62%; in test [2] it was 3.66%; in test [3], 3.42%.
In the same order, the values of `CCCC(CNCc1ccc(Cl)c(C(F)(F)F)c1)CNc1nc2cnccc2[nH]1` (centres undefined) are 13.5%, 11.9% and 8.76%.
In the same order, the values of `Cc1cc(Nc2ccc(C)c(Cl)c2)n2nc(C(F)(F)F)nc2n1` are 6.65%, 2.47% and 1.18%.
For the compound `CCCN1CCCN(Cc2cccc(NC(=O)c3ccc(-c4ccccc4)cc3)c2)CC1`, the inhibition in test [1] was 0.74%; in test [2], 0.03%; in test [3] it was -5.12%.
`O=C(Nc1cccc(-c2ccc(-c3nc4ccccc4[nH]3)cc2)c1)Nc1ccc(F)c(F)c1F`: the inhibition in test [1] was -2.14%; in test [2], 1.23%; in test [3] it was 2.03%.
In the same order, the values of `O=C(NC1CCC1)C1CCN(C(c2ccccc2)c2cc(F)cc(F)c2)CC1` (centres undefined) are 6.73%, 7.32% and 6.61%.
In the same order, the values of `CCc1cn2c3c(cc(C(=O)N[C@@H](Cc4ccccc4)[C@H](O)CNC(C)(C)CCCC(C)C)cc13)N(C)S(=O)(=O)C2` are 2.45%, 2.22% and 0.85%.
As for `O=C(Nc1ccc(CN2CCOCC2)cc1)c1ccc(-c2cc(Cl)ccc2Cl)o1`, the inhibition in test [1] stood at 11%; in test [2] it was 8.63%; in test [3], 7.99%.
Regarding `CN1CCCc2ccc(NC(=O)C=Cc3ccc(-c4ccc(F)cc4F)o3)cc2C1`, the inhibition in test [1] stood at 0.88%; in test [2], 0.81%; in test [3], 2.73%.
On to `CC(C)Sc1nc2c(c(=O)n1Cc1ccco1)C1(CCCCC1)Cc1ccccc1-2`, for which the inhibition in test [1] was determined as 2.09%; in test [2], 2.03%; in test [3], 1.54%.
On to `Cc1cccc2nc(-c3ccc(-c4cccc(CNCCCN5CCCC5=O)c4)cc3)[nH]c12`, for which the results for the inhibition in test [1], in test [2] and in test [3] were 7.98%, 9.6% and 8.02%, respectively.
Turning to `O=C(NCC1CC1)C1CCN(C(c2ccccc2)c2nc3ccccc3s2)CC1` (centres undefined), the inhibition in test [1] was -0.89%; in test [2], -1.39%; in test [3] it was -4.85%.
In the same order, the values of `Cc1cc(Oc2cc(NC(=O)c3sc4ncn(Cc5ccccc5F)c(=O)c4c3C)cc([N+](=O)[O-])c2)ccc1Cl` are 1.2%, 1.84% and 1.68%.
As for `O=C(/C=C/c1ccc(-c2nc3cc(F)c(F)cc3[nH]2)cc1)NCc1ccc(Cl)c(Cl)c1`, the inhibition was found to be 4.53% in test [1], 4.32% in test [2] and 1.96% in test [3].
Take `COc1cc2c(cc1OC)CC(NCc1ccc(-c3ccc4nc[nH]c4c3)cc1)C2`: the inhibition in test [1] was determined as 5.26%; in test [2], 5.44%; in test [3], 4.38%.
In the same order, the values of `COc1ccc2nccc([C@@H](O)CN3CCC(NCc4cc5cccc(OCc6ccccc6)c5[nH]4)CC3)c2c1` are 1.7%, 0.05% and 2.01%.
For `O=C(NCCN1CCCc2ccccc21)C1CCN(c2nc(-c3ccc(Cl)cc3)no2)CC1`, the inhibition is 1.63% in test [1], 2.11% in test [2] and -2.23% in test [3].
In the same order, the values of `O=C(Nc1ccc(Cl)cc1)Nc1nc2cc([N+](=O)[O-])ccc2[nH]1` are 0.18%, 0.01% and 0.02%.
With `O=C(c1ccccc1[N+](=O)[O-])N(Cc1ccccc1)c1ccccn1`, the inhibition was determined as 4.59% in test [1], 4.79% in test [2] and 6.57% in test [3].
Taken in the same sequence, the figures for `Nc1c2c(nc3ccc(NC(=O)CCCCCc4ccccc4)cc13)CCCC2` were 7.95%, 9.26% and 10%.
